USP30 block: inhibitors of human USP30 deubiquitinase. Ubiquitin carboxyl-terminal hydrolase 30 (Homo sapiens), Q70CQ3. purified USP30, Ub-rhodamine cleavage fluorescence. inhibition, % at 25 µM. 47,000 tested, 5.3% active. AID 1645860, 2021
USP10 inh: inhibitors of human USP10 deubiquitinase; inhibition, % at 20 µM; purified USP10, Ub-rhodamine fluorescence, 60 min; 47,000 tested, 1.1% active
USP8 block: inhibitors of human USP8 deubiquitinase. Ubiquitin carboxyl-terminal hydrolase 8 (Homo sapiens), P40818. purified USP8, Ub-rhodamine cleavage fluorescence, 30 min. inhibition, % at 20 µM. 47,000 tested, 4.2% active. AID 1645853, 2021
USP17 block: inhibitors of human USP17 deubiquitinase; purified USP17, Ub-rhodamine cleavage fluorescence, 3 h; inhibition, % at 50 µM; 47,000 tested, 6.5% active
Target sequence (A8MUK1 whole entry, looked up): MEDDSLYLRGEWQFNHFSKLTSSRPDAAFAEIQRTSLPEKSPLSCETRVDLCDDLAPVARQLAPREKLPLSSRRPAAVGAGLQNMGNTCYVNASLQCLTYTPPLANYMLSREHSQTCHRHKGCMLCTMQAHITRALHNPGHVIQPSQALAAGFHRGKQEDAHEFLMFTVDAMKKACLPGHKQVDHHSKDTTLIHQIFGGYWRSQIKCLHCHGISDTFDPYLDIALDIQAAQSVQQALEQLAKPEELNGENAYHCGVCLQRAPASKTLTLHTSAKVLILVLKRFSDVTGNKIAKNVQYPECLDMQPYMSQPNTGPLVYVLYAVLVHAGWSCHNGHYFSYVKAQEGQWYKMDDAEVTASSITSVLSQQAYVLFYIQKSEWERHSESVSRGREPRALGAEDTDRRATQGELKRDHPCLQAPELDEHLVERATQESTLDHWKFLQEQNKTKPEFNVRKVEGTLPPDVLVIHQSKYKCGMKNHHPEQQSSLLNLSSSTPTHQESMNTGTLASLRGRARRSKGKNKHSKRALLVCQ
USP28 block: inhibitors of human USP28 deubiquitinase | purified USP28, Ub-rhodamine cleavage fluorescence, 30 min | inhibition, % at 25 µM | 47,000 tested, 3% active | AID 1645857, 2021
Each line names hits and unclear results; the compound was inactive in the other large screens. Compounds with a hit are over-represented: about 13% of the library has one in this group of screens. Cut-off read from the data, not from the text of the source: active = inhibition above about 30%; inactive = the rest.

Cc1ccc(NC(=O)c2ccccc2)c(=O)n1CC(=O)N1CCN(c2ccccc2F)CC1	USP30 block 30 (no result: USP17 block)
Cc1ccc(CNC(=O)C2CCN(C(=O)c3cc(-c4ccncc4)n[nH]3)CC2)o1	none (no result: USP30 block, USP28 block)
Cn1c(=O)c2c(nc3n(-c4ccccc4F)c(-c4ccccc4)cn23)n(C)c1=O	USP30 block 72, USP17 block 39
COc1cnc(CSc2ccccc2)cc1OCC(=O)Nc1ccccc1F	USP17 block 36
Cc1ccccc1CNC(=O)CCc1ccc2nc(NC(=O)C(C)C)sc2c1	none
Cc1ccc(NC(=O)Cn2cc(C(=O)c3ccccc3)c(=O)c3cc(C)ccc32)cc1	USP10 inh 44.4, USP8 block 83.4
Cc1ccc(NC(=O)C2CCN(C(=O)c3cc(-c4ccncc4)n[nH]3)CC2)cc1Cl	USP30 block 63, USP17 block 63, USP28 block 37
CN(C)C(=O)CSc1nnc(-c2cccc(Cl)c2)n1-c1ccc(Cl)c(C(F)(F)F)c1	USP30 block 47, USP17 block 68
COc1cc(OC)c2c(=O)cc(-c3ccccc3)oc2c1OC	USP30 block 37
O=C(Nc1ccc(F)cc1)C(c1ccc(F)cc1)N(Cc1ccc(F)cc1)C(=O)c1cnccn1 (stereo unspecified)	none
CC1CCN(S(=O)(=O)c2nn(C)cc2C(=O)NCCN2CCCCC2)CC1	none
O=S(=O)(c1ccc(F)cc1F)N1CCN=C1N1CCCCC1	none
O=C(Nc1nccnc1C(=O)NCc1ccccn1)c1ccccc1	USP8 block 37.7
C[C@H](NC(=O)[C@@H]1Cc2c([nH]c3ccccc23)C2c3ccccc3C(=O)N21)C(=O)NCc1ccc2c(c1)OCO2 (stereo partly specified)	USP17 block 34.4
COc1cc2c(cc1OC)-c1cc(N3CCC(C)CC3)nc(=O)n1CC2	none
Cc1ccc2c(c1)c(=O)c(C(=O)c1ccccc1)cn2CC(=O)Nc1ccccc1	USP8 block 88.8, USP17 block 59.2
COc1ccccc1CNC(=O)CCC(=O)Nc1ccc2nc(N3CCC(C)CC3)cc(C)c2c1	USP17 block 32
Cc1ccccc1OCc1nc2c3c(C)c(C)oc3ncn2n1	none
CCOc1ccc(CNC(=O)CCC(=O)Nc2ccc3nc(N4CCCCC4)cc(C)c3c2)cc1	none
CC(=O)N1c2ccc(S(=O)(=O)N3CCC(C(=O)NCCc4cccc(C)c4)CC3)cc2CC1C (stereo unspecified)	none
CCCCC(=O)N1CCCC1c1nnc(C(=O)Nc2cccc(F)c2)s1 (stereo unspecified)	none
Cc1cc(C)cc(NS(=O)(=O)c2cc3c4c(c2)CCC(=O)N4CCC3)c1	none
CC1OC(CC(=O)O)CC23OC12C(=O)c1c(O)cccc1C3=O (stereo unspecified)	USP17 block 63
COc1ccc(C(=O)Nc2cc(F)c3nc(N4CCOCC4)ccc3c2)c(OC)c1	USP8 block 77.7, USP17 block 73.4
CCOc1ccc(S(=O)(=O)Nc2ccc3c(c2)CC(=O)N3CC)cc1	none
CCOC(=O)CCn1c(=O)c2c(nc3oc(C(C)(C)C)cn32)n(C)c1=O	USP30 block 32.0
Cc1ccc(Cl)cc1N1CCN(C(=O)[C@H]2[C@@H]3C[C@@H]4[C@H]2C(=O)O[C@@H]4C3)CC1	none
CCOC(=O)C1CCN(C(=O)CN(c2ccccc2)S(=O)(=O)c2ccccc2)CC1	none
O=C(Cc1ccccn1)Nc1ccc(C2CCc3nncn3C2)cc1 (stereo unspecified)	none
O=C1N(CC2CCCCC2)CCN1c1ccc2c(c1)CCC2	USP17 block 31
CCN1CCN(C(=O)c2cn3ccnc(-c4ccc(OC)cc4)c3n2)CC1	none
O=C(Nc1cc2c3c(c1)CC(=O)N3CCC2)c1ccc(F)cc1	USP8 block 32.6
COc1c(O)c(C)c(C)c(O)c1OC (tested in a mixture with another compound)	none
COc1ccccc1OC(C)C(=O)Nc1nc(-c2ccccc2)ns1 (stereo unspecified)	none
O=C(c1cccnc1)N1CCO[C@@H]2CC(COCc3ccccn3)C[C@H]21 (stereo partly specified)	none
CCNc1cc(N2CCCC(CCC(=O)N3CCC(C)CC3)C2)ncn1 (stereo unspecified)	none
COc1ccc(C)cc1NC(=O)c1ccc(-n2nnnc2SC)cc1	USP30 block 51.8, USP17 block 73.2
Cn1cc(NC(=O)Nc2cccc3ccccc23)c2ccccc21	USP8 block 88.6, USP17 block 62.9
Cc1cc(C)n2nc(C(=O)Nc3nc4ccc(F)cc4s3)nc2n1	none
COc1ccc(N2CCN(C(=O)CCCCCn3c(=O)[nH]c4ccccc4c3=O)CC2)cc1	none
COc1cccc(-n2c(=O)c(C(=O)NCc3ccccc3)c(O)c3cccnc32)c1	USP8 block 80.1
CC(C)CC(=O)N1CCC(c2nc3c(nnn3Cc3c(F)cccc3Cl)c(=O)[nH]2)CC1	none
O=C(Nc1ccc(F)cc1F)c1ccc(-c2nc(-c3ccc(F)cc3)cs2)cc1	none
O=S1(=O)CCC(S(=O)(=O)Nc2ccc(OCc3ccc(Cl)cc3)cc2)C1 (stereo unspecified)	USP8 block 56.7, USP17 block 34.7

Assay outcomes from PubChem BioAssay.
